Data reported in PubChem BioAssay (Tox21).
Results filed as inconclusive are left out. The source made the active and inactive calls. The call rests on the fitted dose curve; in most records, active means well fitted curve in the direction sought with a large enough effect in the repeat runs; inconclusive means weak or mixed curves; inactive means no such curve, though single readings can be large; an effect the other way counts as inactive or inconclusive.

Assays:
[1] = qHTS RealTime-Glo MT Cell Viability Assay in HepG2 cells - 8 hour (AID 1224873); further: nearly all actives have a fitted effect of over 55% in size
In short: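 HepG2 cells mixed with RealTime-Glo MT reagents (NanoLuc plus cell-permeant prosubstrate) were seeded at 600 cells/well, incubated 5 h at 37 C/5% CO2, then pinned with compounds in DMSO; nonlytic luminescence tracked viability during 40 h treatment.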

[2] = qHTS RealTime-Glo MT Cell Viability Assay in HEK293 cells - 40 hour (AID 1224874); conditions: RealTime-Glo luminescence; max response: active compounds read low; further: nearly all actives have a fitted effect of over 50% in size
In short: (§1)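 Real-time viability in HEK293: signal arises when living cells convert a prosubstrate for NanoLuc in the medium, so luminescence tracks viable cell number. Compound (23 nL, DMSO) added 5 h post-seeding; kinetic reads at 0–40 h, 37 C.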

[3] = A CellTox Green Cytotoxicity Assay to monitor cytotoxicity in HEK293 cells - 24 hour (AID 1224875); further: series mostly up to about 77 µM; nearly all actives have a fitted effect of over 45% in size
In short: (§2)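 Cells (HEK293, 600/well) and dye reagent are dispensed together. After 5 h at 37 C, 23 nL compound is pinned in. Plates stay at 37 C for 40 h with fluorescence read at 0h, 8h, 16h, 24h, 32h and 40h.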

[4] = A CellTox Green Cytotoxicity Assay to monitor cytotoxicity in HepG2 cells - 16 hour (AID 1224876); further: nearly all actives have a fitted effect of over 45% in size
In short: (§3)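 Cells and non-lytic dye reagent are dispensed together (600 HepG2 cells/well) and incubated 5 h before DMSO compound transfer. Kinetic fluorescence is then recorded in the same wells during 40 h at 37 C.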

[5] = qHTS RealTime-Glo MT Cell Viability Assay in HepG2 cells - 32 hour (AID 1224877); further: nearly all actives have a fitted effect of over 55% in size
In short: (§4)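 Cells + NanoLuc/prosubstrate dispensed (600 cells/well) → 5 h at 37 C/5% CO2 → compounds in DMSO transferred → 40 h incubation at 37 C, luminescence read at 0, 8, 16, 24, 32, 40 h.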

[6] = A CellTox Green Cytotoxicity Assay to monitor cytotoxicity in HepG2 cells - 24 hour (AID 1224878); further: nearly all actives have a fitted effect of over 45% in size
In short: as §3

[7] = A CellTox Green Cytotoxicity Assay to monitor cytotoxicity in HepG2 cells - 40 hour (AID 1224879); further: nearly all actives have a fitted effect of over 40% in size
In short: as §3

[8] = qHTS RealTime-Glo MT Cell Viability Assay in HEK293 cells - 0 hour (AID 1224880); further: top concentration of the series differs between compounds; nearly all actives have a fitted effect of over 45% in size
In short: as §1

[9] = A CellTox Green Cytotoxicity Assay to monitor cytotoxicity in HEK293 cells - 32 hour (AID 1224881); further: nearly all actives have a fitted effect of over 40% in size
In short: as §2

[10] = A CellTox Green Cytotoxicity Assay to monitor cytotoxicity in HepG2 cells - 0 hour (AID 1224882); further: nearly all actives have a fitted effect of over 35% in size
In short: as §3

[11] = A CellTox Green Cytotoxicity Assay to monitor cytotoxicity in HepG2 cells - 32 hour (AID 1224883); further: nearly all actives have a fitted effect of over 50% in size
In short: as §3

[12] = A CellTox Green Cytotoxicity Assay to monitor cytotoxicity in HEK293 cells - 8 hour (AID 1224884); further: nearly all actives have a fitted effect of over 35% in size
In short: as §2

[13] = qHTS RealTime-Glo MT Cell Viability Assay in HepG2 cells - 16 hour (AID 1224885); further: nearly all actives have a fitted effect of over 50% in size
In short: as §4

[14] = qHTS RealTime-Glo MT Cell Viability Assay in HEK293 cells - 24 hour (AID 1224886); further: top concentration of the series differs between compounds; nearly all actives have a fitted effect of over 50% in size
In short: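 Tox21 10K qHTS, HEK293, 600 cells/well, RealTime-Glo reagent co-dispensed with cells; 5 h preincubation, compound by pintool, 37 C, luminescence at 0–40 h.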

[15] = qHTS RealTime-Glo MT Cell Viability Assay in HEK293 cells - 8 hour (AID 1224887)
In short: as §1

[16] = A CellTox Green Cytotoxicity Assay to monitor cytotoxicity in HEK293 cells - 16 hour (AID 1224888); further: nearly all actives have a fitted effect of over 35% in size
In short: as §2

[17] = qHTS RealTime-Glo MT Cell Viability Assay in HepG2 cells - 0 hour (AID 1224889); further: nearly all actives have a fitted effect of over 50% in size
In short: as §4

[18] = A CellTox Green Cytotoxicity Assay to monitor cytotoxicity in HepG2 cells - 8 hour (AID 1224890); further: nearly all actives have a fitted effect of over 45% in size
In short: as §3

[19] = qHTS assay to identify small molecule antagonists of the estrogen receptor alpha (ER-alpha) signaling pathway using the BG1 cell line in the presence of 0.1 nM 17-beta-estradiol - cell viability counter screen (AID 1259241); further: nearly all actives have a fitted effect of over 40% in size
In short: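 Estradiol-stimulated (0.1 nM) VM7Luc4E2 cells exposed to compounds 22 hr; viability measured by fluorescence of cleaved CellTiter-Fluor substrate after 30 min.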

[20] = qHTS assay to identify small molecule antagonists of the androgen receptor (AR) signaling pathway using the MDA cell line in the presence of 0.5 nM R1881 - cell viability counter screen (AID 1259242); further: nearly all actives have a fitted effect of over 45% in size
In short: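 Steps: plate MDA-kb2 cells, rest 5 hr at 37C without CO2; pin in compounds in DMSO; add R1881 to 0.5 nM final; incubate 16 hr; add CellTiter-Fluor, 30 min; read fluorescence.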
On the % scale 0 is the no-effect control and ±100 the full control effect.

CC(=O)O[C@@H]1C[C@@H]2CC[C@@]1(C)C2(C)C
inactive: Potency [1] | max response [2] 0.199% | Potency [3] | Potency [4] | Potency [5] | Potency [6] | Potency [7] | Potency [8] | Potency [9] | Potency [10] | Potency [11] | Potency [12] | Potency [13] | Potency [14] | Potency [15] | Potency [16] | Potency [17] | Potency [18] | Potency [19] | Potency [20]

Cn1cnc2ncnc(N)c21
inactive: Potency [1] | max response [2] 11.2% | Potency [3] | Potency [4] | Potency [5] | Potency [6] | Potency [7] | Potency [8] | Potency [9] | Potency [10] | Potency [11] | Potency [12] | Potency [13] | Potency [14] | Potency [15] | Potency [16] | Potency [17] | Potency [18] | Potency [19] | Potency [20]

CCCCCCS
inactive: Potency [1] | max response [2] 6.5% | Potency [3] | Potency [4] | Potency [5] | Potency [6] | Potency [7] | Potency [8] | Potency [9] | Potency [10] | Potency [11] | Potency [12] | Potency [13] | Potency [14] | Potency [15] | Potency [17] | Potency [18] | Potency [19] | Potency [20]

CN1CN(C)CN(C)C1
inactive: Potency [1] | max response [2] -12.7% | Potency [3] | Potency [4] | Potency [5] | Potency [6] | Potency [7] | Potency [8] | Potency [9] | Potency [10] | Potency [11] | Potency [12] | Potency [13] | Potency [14] | Potency [15] | Potency [16] | Potency [17] | Potency [18] | Potency [19] | Potency [20]

C=CC(=O)OCCN(CC)CC
inactive: Potency [1] | max response [2] 3.34% | Potency [3] | Potency [4] | Potency [5] | Potency [6] | Potency [7] | Potency [8] | Potency [9] | Potency [10] | Potency [11] | Potency [12] | Potency [13] | Potency [14] | Potency [15] | Potency [16] | Potency [17] | Potency [18] | Potency [19] | Potency [20]

CCCCCCCC(OC)OC
inactive: Potency [1] | max response [2] 5.48% | Potency [3] | Potency [4] | Potency [5] | Potency [6] | Potency [7] | Potency [8] | Potency [9] | Potency [10] | Potency [11] | Potency [12] | Potency [13] | Potency [14] | Potency [15] | Potency [16] | Potency [17] | Potency [19] | Potency [20]

O=C(O)CC(=O)O
inactive: Potency [1] | max response [2] 11.5% | Potency [3] | Potency [4] | Potency [5] | Potency [6] | Potency [7] | Potency [8] | Potency [9] | Potency [10] | Potency [11] | Potency [12] | Potency [13] | Potency [14] | Potency [15] | Potency [16] | Potency [17] | Potency [19] | Potency [20]

CCc1cccc(CC)c1N(COC)C(=O)CS(=O)(=O)O
inactive: Potency [1] | max response [2] 20.8% | Potency [3] | Potency [4] | Potency [5] | Potency [6] | Potency [7] | Potency [8] | Potency [9] | Potency [10] | Potency [11] | Potency [12] | Potency [13] | Potency [14] | Potency [15] | Potency [16] | Potency [17] | Potency [18] | Potency [19] | Potency [20]

CCc1c(Br)c(Br)c(Br)c(Br)c1Br
inactive: Potency [1] | max response [2] 4.82% | Potency [3] | Potency [4] | Potency [5] | Potency [6] | Potency [7] | Potency [8] | Potency [9] | Potency [10] | Potency [11] | Potency [12] | Potency [13] | Potency [14] | Potency [15] | Potency [16] | Potency [17] | Potency [19] | Potency [20]

CC(C)(c1cc(Br)c(O)c(Br)c1)c1cc(Br)c(O)c(Br)c1
inactive: Potency [1] | max response [2] -17.7% | Potency [3] | Potency [4] | Potency [5] | Potency [6] | Potency [7] | Potency [8] | Potency [9] | Potency [10] | Potency [11] | Potency [12] | Potency [13] | Potency [14] | Potency [15] | Potency [17] | Potency [18] | Potency [19] | Potency [20]

Cc1ccc(O)cn1
inactive: Potency [1] | max response [2] -9.02% | Potency [3] | Potency [4] | Potency [5] | Potency [6] | Potency [7] | Potency [8] | Potency [9] | Potency [10] | Potency [11] | Potency [12] | Potency [13] | Potency [14] | Potency [15] | Potency [16] | Potency [17] | Potency [19] | Potency [20]

OCCCS
inactive: Potency [1] | max response [2] 7.88% | Potency [3] | Potency [4] | Potency [5] | Potency [6] | Potency [8] | Potency [9] | Potency [10] | Potency [11] | Potency [13] | Potency [14] | Potency [15] | Potency [17] | Potency [18] | Potency [19] | Potency [20]
